{"source": "the supplement of paper PMC4022240", "assay_in_all_cases": "peptide microarray binding signal (635 nm), min-max normalized on array (fraction of array maximum); higher = stronger binding", "key": {"[1]": {"target": "T1, HaloTag-ATRX ADD domain (163-292)", "T1 chain": "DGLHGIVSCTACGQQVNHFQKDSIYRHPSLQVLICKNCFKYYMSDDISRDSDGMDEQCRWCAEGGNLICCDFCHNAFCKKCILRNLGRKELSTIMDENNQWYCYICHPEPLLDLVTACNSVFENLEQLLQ", "method": "(§1)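 Histone 13-mer peptides were synthesized as cellulose conjugates with a C-terminal 20-atom PEG linker and printed in triplicate on nitrocellulose. The sequence given is the unmodified backbone; PTMs (Kme1/2/3, Kac, Sph/Tph, Rme/Rme2a/Rme2s, Rcit) are listed in the label and the 'peptide modifications' condition. Slides were probed at 4 °C for 1 h with biotin-labelled (HQ)5-HaloTag reader fusions (ATRX-ADD, ING2-PHD) then streptavidin-Alexa647, or with rabbit histone antibodies then anti-rabbit Alexa647. The mean 635 nm signal of the triplicate spots was scaled 0-1 between the lowest and highest values on each array.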"}, "[2]": {"target": "HaloTag-ING2 PHD (mouse Ing2 200-280)", "method": "as §1"}, "[3]": {"target": "anti-H3K4me3 antibody ab8580", "method": "as §1"}, "[4]": {"target": "anti-H3K9me3 antibody ab8898", "method": "as §1"}, "[5]": {"details": "peptide region: H2B 1-13, peptide modifications: H2BK11ac, binder concentration: 1:2,000 dilution"}, "[6]": {"details": "peptide region: H2B 1-13, peptide modifications: H2BK11ac, binder concentration: 1:10,000 dilution"}, "[7]": {"details": "peptide region: H2A 11-23, peptide modifications: H2AK13ac H2AK15ac, binder concentration: 1:2,000 dilution"}, "[8]": {"details": "peptide region: H2A 11-23, peptide modifications: H2AK13ac H2AK15ac, binder concentration: 1:10,000 dilution"}, "[9]": {"details": "peptide region: H2A 11-23, peptide modifications: H2AK13ac, binder concentration: 1:2,000 dilution"}, "[10]": {"details": "peptide region: H2A 11-23, peptide modifications: H2AK13ac, binder concentration: 1:10,000 dilution"}, "[11]": {"details": "peptide region: H2B 1-13, binder concentration: 1:2,000 dilution"}, "[12]": {"details": "peptide region: H2B 1-13, binder concentration: 1:10,000 dilution"}, "[13]": {"details": "peptide region: H2B 7-19, peptide modifications: H2BK11ac H2BK12ac H2BK15ac H2BK16ac, binder concentration: 1:2,000 dilution"}, "[14]": {"details": "peptide region: H2B 7-19, peptide modifications: H2BK11ac H2BK12ac H2BK15ac H2BK16ac, binder concentration: 1:10,000 dilution"}}, "note": "± gives the standard deviation.", "data": [{"binder": "PEPAKSAPAPKKG", "note": "[H2B 1-13 P E P A K S A P A P Kac K G]", "values": [{"measurement": "peptide microarray binding signal", "setting": "[1]; peptide region: H2B 1-13, peptide modifications: H2BK11ac, binder concentration: 50 nM", "value": "0.00254 ± 0.00043"}, {"measurement": "peptide microarray binding signal", "setting": "[1]; peptide region: H2B 1-13, peptide modifications: H2BK11ac, binder concentration: 500 nM", "value": "0.001762 ± 1.6e-05"}, {"measurement": "peptide microarray binding signal", "setting": "[2]; peptide region: H2B 1-13, peptide modifications: H2BK11ac, binder concentration: 10 nM", "value": "0.0156 ± 0.012"}, {"measurement": "peptide microarray binding signal", "setting": "[2]; peptide region: H2B 1-13, peptide modifications: H2BK11ac, binder concentration: 100 nM", "value": 0.00113}, {"measurement": "peptide microarray binding signal", "setting": "[3]; [5]", "value": "0.000774 ± 9.3e-05"}, {"measurement": "peptide microarray binding signal", "setting": "[3]; [6]", "value": "0.000342 ± 3.8e-06"}, {"measurement": "peptide microarray binding signal", "setting": "[4]; [5]", "value": "0.000302 ± 1.1e-05"}, {"measurement": "peptide microarray binding signal", "setting": "[4]; [6]", "value": "0.000404 ± 4.4e-06"}]}, {"binder": "RAKAKTRSSRAGL", "note": "[H2A 11-23 R A Kac A Kac T R S S R A G L]", "values": [{"measurement": "peptide microarray binding signal", "setting": "[1]; peptide region: H2A 11-23, peptide modifications: H2AK13ac H2AK15ac, binder concentration: 50 nM", "value": "0.00307 ± 8.1e-05"}, {"measurement": "peptide microarray binding signal", "setting": "[1]; peptide region: H2A 11-23, peptide modifications: H2AK13ac H2AK15ac, binder concentration: 500 nM", "value": "0.00481 ± 0.00022"}, {"measurement": "peptide microarray binding signal", "setting": "[2]; peptide region: H2A 11-23, peptide modifications: H2AK13ac H2AK15ac, binder concentration: 10 nM", "value": "0.0034 ± 8e-05"}, {"measurement": "peptide microarray binding signal", "setting": "[2]; peptide region: H2A 11-23, peptide modifications: H2AK13ac H2AK15ac, binder concentration: 100 nM", "value": "0.00227 ± 5.8e-05"}, {"measurement": "peptide microarray binding signal", "setting": "[3]; [7]", "value": "0.000359 ± 1.5e-05"}, {"measurement": "peptide microarray binding signal", "setting": "[3]; [8]", "value": "0.000628 ± 6.7e-06"}, {"measurement": "peptide microarray binding signal", "setting": "[4]; [7]", "value": "0.000529 ± 5.7e-05"}, {"measurement": "peptide microarray binding signal", "setting": "[4]; [8]", "value": "0.000577 ± 1.6e-05"}]}, {"binder": "RAKAKTRSSRAGL", "note": "[H2A 11-23 R A Kac A K T R S S R A G L]", "values": [{"measurement": "peptide microarray binding signal", "setting": "[1]; peptide region: H2A 11-23, peptide modifications: H2AK13ac, binder concentration: 50 nM", "value": "0.00351 ± 0.00033"}, {"measurement": "peptide microarray binding signal", "setting": "[1]; peptide region: H2A 11-23, peptide modifications: H2AK13ac, binder concentration: 500 nM", "value": 0.00457}, {"measurement": "peptide microarray binding signal", "setting": "[2]; peptide region: H2A 11-23, peptide modifications: H2AK13ac, binder concentration: 10 nM", "value": "0.003641 ± 3.4e-05"}, {"measurement": "peptide microarray binding signal", "setting": "[2]; peptide region: H2A 11-23, peptide modifications: H2AK13ac, binder concentration: 100 nM", "value": "0.0034 ± 0.00042"}, {"measurement": "peptide microarray binding signal", "setting": "[3]; [9]", "value": "0.00051 ± 3.1e-05"}, {"measurement": "peptide microarray binding signal", "setting": "[3]; [10]", "value": "0.00103 ± 2.8e-05"}, {"measurement": "peptide microarray binding signal", "setting": "[4]; [9]", "value": "0.000378 ± 1.6e-05"}, {"measurement": "peptide microarray binding signal", "setting": "[4]; [10]", "value": "0.00075 ± 2.9e-05"}]}, {"binder": "PEPAKSAPAPKKG", "note": "[H2B 1-13 P E P A K S A P A P K K G]", "values": [{"measurement": "peptide microarray binding signal", "setting": "[1]; peptide region: H2B 1-13, binder concentration: 50 nM", "value": "0.00715 ± 0.00022"}, {"measurement": "peptide microarray binding signal", "setting": "[1]; peptide region: H2B 1-13, binder concentration: 500 nM", "value": "0.00119 ± 0.0002"}, {"measurement": "peptide microarray binding signal", "setting": "[2]; peptide region: H2B 1-13, binder concentration: 10 nM", "value": "0.00197 ± 0.00013"}, {"measurement": "peptide microarray binding signal", "setting": "[2]; peptide region: H2B 1-13, binder concentration: 100 nM", "value": "0.00149 ± 7.7e-05"}, {"measurement": "peptide microarray binding signal", "setting": "[3]; [11]", "value": "9.44e-05 ± 1e-06"}, {"measurement": "peptide microarray binding signal", "setting": "[3]; [12]", "value": "0.000342 ± 7.5e-06"}, {"measurement": "peptide microarray binding signal", "setting": "[4]; [11]", "value": "0.000257 ± 2.6e-05"}, {"measurement": "peptide microarray binding signal", "setting": "[4]; [12]", "value": "0.000807 ± 2.9e-05"}]}, {"binder": "APAPKKGSKKAVT", "note": "[H2B 7-19 A P A P Kac Kac G S Kac Kac A V T]", "values": [{"measurement": "peptide microarray binding signal", "setting": "[1]; peptide region: H2B 7-19, peptide modifications: H2BK11ac H2BK12ac H2BK15ac H2BK16ac, binder concentration: 50 nM", "value": "0.0047 ± 0.00016"}, {"measurement": "peptide microarray binding signal", "setting": "[1]; peptide region: H2B 7-19, peptide modifications: H2BK11ac H2BK12ac H2BK15ac H2BK16ac, binder concentration: 500 nM", "value": "0.00329 ± 0.00049"}, {"measurement": "peptide microarray binding signal", "setting": "[2]; peptide region: H2B 7-19, peptide modifications: H2BK11ac H2BK12ac H2BK15ac H2BK16ac, binder concentration: 10 nM", "value": "0.00555 ± 0.00016"}, {"measurement": "peptide microarray binding signal", "setting": "[2]; peptide region: H2B 7-19, peptide modifications: H2BK11ac H2BK12ac H2BK15ac H2BK16ac, binder concentration: 100 nM", "value": "0.00524 ± 0.00027"}, {"measurement": "peptide microarray binding signal", "setting": "[3]; [13]", "value": "0.000264 ± 1e-05"}, {"measurement": "peptide microarray binding signal", "setting": "[3]; [14]", "value": "0.000742 ± 1.3e-05"}, {"measurement": "peptide microarray binding signal", "setting": "[4]; [13]", "value": "0.000982 ± 5.2e-05"}, {"measurement": "peptide microarray binding signal", "setting": "[4]; [14]", "value": "0.00167 ± 2.8e-05"}]}]}
